Records with an inconclusive call do not appear. Active and inactive are the calls of the source. Calls follow the shape of the dose curve; as a rule, active = well fitted inhibition curve with a large enough effect; inconclusive = small, poorly fitted or top-dose-only effect; inactive = flat fitted curve, though single readings scatter.

The target in this assay is Dual specificity protein kinase CLK4 (Homo sapiens) (UniProt Q9HAZ1). Kind of assay: Confirmation Assay for Inhibitors of Clk4 (Kinase-Glo Assay): KU probe. As to conditions: recombinant Clk4, Kinase-Glo ATP luminescence; series mostly up to 76.9 µM. In outline: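 Read-out was Kinase-Glo luciferase luminescence of ATP left after 4.5 h room-temperature reaction. Final conditions: Clk4 25 nM, ATP 1 uM, RS peptide 100 uM, 25 mM Tris pH 7.5, 10 mM MgCl2, 0.5 mM EGTA, 2.5 mM DTT, 0.01% Triton X-100.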
Sequence of Dual specificity protein kinase CLK4 (Homo sapiens) (Q9HAZ1 whole entry, looked up): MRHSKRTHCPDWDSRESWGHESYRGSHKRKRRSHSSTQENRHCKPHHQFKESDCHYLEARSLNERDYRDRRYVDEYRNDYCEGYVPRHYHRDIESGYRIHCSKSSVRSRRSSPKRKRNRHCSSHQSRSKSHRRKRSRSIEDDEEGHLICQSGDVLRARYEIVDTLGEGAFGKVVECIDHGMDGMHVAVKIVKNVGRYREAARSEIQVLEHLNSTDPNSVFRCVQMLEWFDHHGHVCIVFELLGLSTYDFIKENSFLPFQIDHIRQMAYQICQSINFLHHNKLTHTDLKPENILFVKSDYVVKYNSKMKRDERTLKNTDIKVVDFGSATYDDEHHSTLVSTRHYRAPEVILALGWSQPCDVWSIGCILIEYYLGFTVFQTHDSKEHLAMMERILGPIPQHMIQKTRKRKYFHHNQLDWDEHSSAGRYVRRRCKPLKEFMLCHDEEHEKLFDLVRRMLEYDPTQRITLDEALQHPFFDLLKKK
(In Kinase-Glo more light means more ATP remaining.)
Regarding `Fc1ccc(CNc2ccnc(-c3ccc4c(c3)OCO4)n2)cc1Cl`, the Potency was 5190 nM (active). As to `Fc1cc(CNc2ccnc(-c3ccc4c(c3)OCO4)n2)ccc1Cl`, the Potency was 13000 nM (active). `CCN(C)c1ncnc2ccc(-c3ccc4c(c3)OCO4)cc12`: the Potency was 36.8 nM (active).

As to `Clc1cc(CNc2ccnc(-c3ccc4c(c3)OCO4)n2)ccn1`, the Potency was 3680 nM (active).

Take `Cc1ccc(CNc2ccnc(-c3ccc(N(C)C)cc3)n2)cc1`: the Potency result was “inactive”. To `c1cncc(CNc2cc(-c3ccc4c(c3)OCO4)ncn2)c1` belongs 6540 nM (active); to `Cc1csc(CNc2ncnc3ccc(-c4ccc(C(=O)O)o4)cc23)n1`, 292 nM (active). Turning to `O=C(Nc1ccnc(-c2ccc3c(c2)OCO3)n1)c1cnc(Cl)c(Cl)c1`, the Potency entry was “inactive”. On to `COc1cccc(-c2ccnc(NCc3ccc(Cl)cc3)n2)c1`, for which the Potency was 5820 nM (active). Take `c1cc(-c2ccc3c(c2)OCO3)nc(Nc2ccc3c(c2)OCO3)n1`: the Potency was 116 nM (active). As to `Brc1cncc(CNc2ccnc(-c3ccc4c(c3)OCO4)n2)c1`, the Potency was 8230 nM (active). To `CC(=O)c1ccc(-c2ccc3ncnc(NCc4ccc(C)o4)c3c2)o1` belongs 130 nM (active); to `c1cncc(CNc2nccc(-c3ccc4c(c3)OCO4)n2)c1`, 23.2 nM (active). `Clc1ccc(CNc2nccc(-c3ccc4c(c3)OCCO4)n2)cc1Cl`: the Potency was 116 nM (active). Take `CCNC(=O)c1ccc(-c2ccc3ncnc(NCC4CCCO4)c3c2)o1` (configuration not stated): the Potency was 328 nM (active). On to `c1nc(NCC2CCCCO2)c2cc(-c3ccc4c(c3)OCO4)ccc2n1` (configuration not stated), for which the Potency was 29.2 nM (active). To `COc1ccc(-c2nccc(NCc3ccc(Cl)c(Cl)c3)n2)cc1` belongs 11600 nM (active).

Source of the values: PubChem BioAssay AID624094 (National Center for Advancing Translational Sciences (NCATS), 2012).
